Screening results as filed in PubChem.
TROY NFkB inh: blocks TROY-dependent signaling in reporter cells. Q293 LMP1-TROYcd NF-kB luciferase reporter, 4 h. inhibition, % at 10 µM. actives 0.98% (n = 360,000). AID 1347056;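 active means compounds whose plate-normalised and pattern-corrected inhibition of the luciferase reporter signal at the single screening dose is 50% or more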
EWS-Fli inh: inhibitors of EWS/Fli oncoprotein transcriptional activity. actives 0.67% (n = 350,000). AID 651661. A673 NR0B1-luciferase reporter, viability-normalised. inhibition, % at 12.6 µM;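 active means mean inhibition of at least 50% after viability correction, with every replicate also passing that limit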;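 further: firefly luciferase signal divided by Alamar Blue viability fluorescence both relative to DMSO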
LGR2 inh: Drosophila LGR2 receptor signaling inhibition; HEK293 LGR2, CRE-luciferase, bursicon-stimulated, 4 h; inhibition, % at 9.99 µM; actives 0.35% (n = 380,000); AID 720647;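 active means drop in luminescence signal, shown as inhibition above about 50% in the replicate tests, limit read from the data, passing the limit was not always enough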;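 further: agonist challenge used bursicon conditioned medium at about half maximal strength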
EBV LMP1 NFkB: reduces LMP1-driven NF-kappaB luciferase signal; LMP1-induced NF-kappaB luciferase reporter cells, luminescence; AID 504558; inhibition, % at 12.5 µM; actives 0.69% (n = 350,000); in the data active means inhibition above about 41%
TWEAK Fn14 block: TWEAK-Fn14 signaling inhibition. TWEAK-stimulated Fn14 reporter cells, luciferase luminescence, 8 h. inhibition, % at 10 µM. actives 2% (n = 360,000). AID 1159606; in the data active means inhibition above about 50%
A number is an active result; – = inactive; · = not tested or not shown. Rows were chosen to be rich in hits. Some 2.5% of all compounds tested hit in one or more screens of this group.

SMILES | TROY NFkB inh | EWS-Fli inh | LGR2 inh | EBV LMP1 NFkB | TWEAK Fn14 block
O=C(CC(Nc1ccccc1Cl)C(=O)OCC(=O)c1cccs1)c1ccccc1 (stereo not given) | 71 | · | · | – | 70
O=C(C[C@@H]1C[C@@H]2c3cc(NC(=O)NC4CCCC4)ccc3O[C@@H]2[C@@H](CO)O1)NCc1cccnc1 | · | – | – | · | ·
Cc1csc(NC(=O)C2COc3ccccc3O2)n1 (stereo not given) | – | · | · | – | 78
CC(=NNc1nc2ccccc2s1)c1ncccn1 | – | – | – | 63 | –
COC(=O)c1nn(-c2ccc3c(c2)CCN3C(C)=O)cc1O | 76 | · | · | 55 | 103
Cc1cc(OCC(=O)Nc2cnn(CCCC(=O)O)c2)ccc1[N+](=O)[O-] | – | – | · | – | –
C/C=C/c1ccc([C@H]2[C@@H](CNC(C)=O)N(C(=O)Cc3cccnc3)[C@H]2CO)cc1 | · | – | – | · | ·
O=C(NCC1CC1(Cl)Cl)Nc1ccc(Cl)c(Cl)c1 (stereo not given) | 53 | – | – | – | –
COCCn1c(C)cc(C(=O)CSc2nnnn2C2CCCC2)c1C | – | 82 | 80 | 70 | 75
CCCNC(=O)N1[C@H](C#N)[C@H](c2ccc(-c3cccc(OC)c3)cc2)[C@@H]1CO | · | – | · | · | ·
O=C(NCc1ccco1)c1nc2c(nnn2Cc2ccccc2Cl)c(=O)[nH]1 | 85 | – | 93 | – | 85
CC(C)NC(=O)N(C)C[C@@H]1Oc2ccc(NC(=O)Nc3ccc4c(c3)OCO4)cc2C(=O)N([C@H](C)CO)C[C@H]1C | · | – | – | · | ·
Cn1nnnc1Sc1ncnc2scc(-c3ccccc3Br)c12 | – | – | – | – | –
COCCOC(=O)c1[nH]c2c(c1C)C(=O)CC(c1ccco1)C2 (stereo not given) | – | 65 | – | – | –
CCCCCCc1cc2cc(S(=O)(=O)c3ccc(F)c(Cl)c3)c(=O)oc2cc1O | 58.1 | · | – | – | 53.8
Cc1ccc(S(=O)(=O)N(C)C[C@@H]2Oc3c(NC(=O)c4nc5ccccc5s4)cccc3C(=O)N([C@@H](C)CO)C[C@@H]2C)cc1 | · | – | – | · | ·
CCC(=O)N1CC2(C1)CN(C(=O)Nc1ccccc1F)[C@@H](CO)c1[nH]c3cc(OC)ccc3c12 | · | – | – | · | ·
CCCC#Cc1ccc2c(c1)O[C@@H](CN(C)Cc1cccnc1)[C@@H](C)CN([C@@H](C)CO)S2(=O)=O | · | – | – | · | ·
C[C@H](CO)N1C[C@H](C)[C@H](CN(C)S(=O)(=O)c2ccccc2)Oc2ccc(NC(=O)Cn3cnnn3)cc2CC1=O | · | – | – | · | ·
COc1ccc(OC)c(Nc2cc3ccccc3c(=O)[nH]2)c1 | – | 61.5 | – | – | –
COc1ccc(-n2c(Cc3cccn3C)nnc2SCC(=O)Nc2ccc(Cl)cc2)cc1 | – | – | – | – | 50
Cc1noc(C)c1S(=O)(=O)Nc1ccc2c(c1)C(=O)N([C@H](C)CO)C[C@H](C)[C@@H](CN(C)Cc1ccccc1)O2 | · | – | – | · | ·
CCNC(=O)C[C@H]1CC[C@@H]2[C@H](COc3ccc(NC(=O)c4cccc(C(F)(F)F)c4)cc3C(=O)N2C)O1 | · | – | – | · | ·
COc1ccc2c3c(n(C)c2c1)[C@H](CO)N(C(=O)NC(C)C)CC31CCN(Cc2nccs2)CC1 | · | – | – | · | ·
O=C(N/N=C/c1ccccc1)c1ccco1 | – | – | – | – | –
SMILES | TROY NFkB inh | EWS-Fli inh | LGR2 inh | EBV LMP1 NFkB | TWEAK Fn14 block
COc1ccc(-c2csc3ncnc(NCCO)c23)cc1 | – | – | – | 42 | 72
COc1ccc(S(=O)(=O)N(C)C[C@H]2Oc3ncc(C#CC4(O)CCCC4)cc3C(=O)N([C@H](C)CO)C[C@@H]2C)cc1 | · | – | – | · | ·
OC[C@@H]1CN(Cc2ccc(-c3ccccc3)cc2)C[C@H](n2cnc3c(NCc4ccc(F)cc4)ncnc32)O1 | 50 | – | – | · | 88
CC1CCN(C2=NC(=O)/C(=C/c3cn(-c4ccccc4)nc3-c3cccc(S(=O)(=O)N(C)C)c3)S2)CC1 | · | · | · | – | 75.5
CCOC(=O)c1ccc2nc(NC(C)=O)sc2c1 | – | – | – | – | –
O=C(C[C@@H]1CC[C@@H]2[C@H](COC[C@@H](O)CN2CC2CC2)O1)NCC1CC1 | · | – | – | · | ·
COc1cc2c(cc1OC)CN1CCc3cc(OC)c(OC)cc3C1C2 (stereo not given) | – | – | – | · | –
Cc1nc(C)c(C(=O)O)s1 | – | – | – | – | 95
O=C(OCC12CC3CC(CC(C3)C1)C2)c1ccc(NCc2cc(O)ccc2O)cc1 | – | 56 | – | – | 103
CC(C)N1CCN(c2ccc(OCC3COC(Cn4cncn4)(c4ccc(Cl)cc4Cl)O3)cc2)CC1 (stereo not given) | – | – | – | – | –
O=C(NCc1ccccc1)C1Cc2c(-c3cccc(F)c3)ccnc2O1 (stereo not given) | – | 67 | – | · | –
